Experimental data reported in PMC11006913.
Where a chain is given by its changes, count along the chain named.

What was measured:
Test in all cases: PBM; 200 nM protein, PBS
Details in all cases: dsDNA, one strand shown
HOXA4 [1] = target: HOXA4 (Homo sapiens, UniProt Q00056 201-287, W262R)
HOXB6 [2] = target: HOXB6 (Homo sapiens, UniProt P17509 132-218, K202E)
HOXA4 [3] = target: HOXA4 (Homo sapiens, UniProt Q00056 201-287, R217L)
HOXA4 [4] = target: HOXA4 (Homo sapiens, UniProt Q00056 201-287)
HOXA4 [5] = target: HOXA4 (Homo sapiens, UniProt Q00056 201-287, W262F)
HOXB6 [6] = target: HOXB6 (Homo sapiens, UniProt P17509 132-218)
HOXA2 [7] = target: HOXA2 (Homo sapiens, UniProt O43364 129-215, R185K)
ALX3 [8] = target: ALX3 (Homo sapiens, UniProt O95076 139-225, N203Q)
ALX3 [9] = target: ALX3 (Homo sapiens, UniProt O95076 139-225, N203S)
ALX4 = ALX4 (Homo sapiens, UniProt Q9H161 200-286, Q225E)
HOXD13 [10] = target: HOXD13 (Homo sapiens, UniProt P35453 263-343, T313R)
HOXD13 [11] = target: HOXD13 (Homo sapiens, UniProt P35453 263-343)
HOXD13 [12] = target: HOXD13 (Homo sapiens, UniProt P35453 263-343, T313A)
HOXC9 = HOXC9 (Homo sapiens, UniProt P31274 178-260, R222W)
MSX2 [13] = target: MSX2 (Homo sapiens, UniProt P35548 130-214, R199I)
MSX2 [14] = target: MSX2 (Homo sapiens, UniProt P35548 130-214)
MSX2 [15] = target: MSX2 (Homo sapiens, UniProt P35548 130-214, F161Y)
VAX1 [16] = target: VAX1 (Homo sapiens, UniProt Q5SQQ9 86-172)
VAX1 [17] = target: VAX1 (Homo sapiens, UniProt Q5SQQ9 86-172, T142I)
VAX1 [18] = target: VAX1 (Homo sapiens, UniProt Q5SQQ9 86-172, K157R)
NKX2-6 [19] = target: T1, NKX2-6 (Homo sapiens, UniProt A6NCS4 118-204)
T1 sequence: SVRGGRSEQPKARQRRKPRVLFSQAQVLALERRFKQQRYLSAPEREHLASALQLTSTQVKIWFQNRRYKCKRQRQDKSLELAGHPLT

NKX2-6 [20] = target: T2, NKX2-6 (Homo sapiens, UniProt A6NCS4 118-204, F151L)
T2 sequence: T1 sequence with F34L

ALX3 [21] = target: ALX3 (Homo sapiens, UniProt O95076 139-225)
ALX3 [22] = target: ALX3 (Homo sapiens, UniProt O95076 139-225, L168Q)
ALX3 [23] = target: ALX3 (Homo sapiens, UniProt O95076 139-225, L168V)
HOXA2 [24] = target: HOXA2 (Homo sapiens, UniProt O43364 129-215, R185T)
HOXA2 [25] = target: HOXA2 (Homo sapiens, UniProt O43364 129-215, Y150S)
HOXA2 [26] = target: HOXA2 (Homo sapiens, UniProt O43364 129-215)
PITX2 = PITX2 (Homo sapiens, UniProt Q99697 72-157)

Sequence of ALX3 (Homo sapiens, UniProt O95076 139-225, N203Q) (O95076 139-225 N203Q): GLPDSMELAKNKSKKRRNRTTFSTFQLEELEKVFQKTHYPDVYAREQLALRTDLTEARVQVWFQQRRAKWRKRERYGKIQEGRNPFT
Sequence of MSX2 (Homo sapiens, UniProt P35548 130-214, R199I) (P35548 130-214 R199I): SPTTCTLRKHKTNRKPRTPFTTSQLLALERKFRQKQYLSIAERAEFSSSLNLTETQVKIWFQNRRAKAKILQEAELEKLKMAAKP
Sequence of HOXA4 (Homo sapiens, UniProt Q00056 201-287, W262F) (Q00056 201-287 W262F): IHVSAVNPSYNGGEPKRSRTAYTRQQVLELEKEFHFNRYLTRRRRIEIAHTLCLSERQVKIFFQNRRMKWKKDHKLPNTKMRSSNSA
Sequence of MSX2 (Homo sapiens, UniProt P35548 130-214) (P35548 130-214): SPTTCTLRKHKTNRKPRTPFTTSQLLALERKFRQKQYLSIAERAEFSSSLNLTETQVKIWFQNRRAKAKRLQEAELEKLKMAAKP
Sequence of HOXA4 (Homo sapiens, UniProt Q00056 201-287) (Q00056 201-287): as the sequence (Q00056 201-287 W262F) above, with F62W counted along it
Sequence of ALX3 (Homo sapiens, UniProt O95076 139-225, N203S) (O95076 139-225 N203S): as the sequence (O95076 139-225 N203Q) above, with Q65S counted along it
Sequence of MSX2 (Homo sapiens, UniProt P35548 130-214, F161Y) (P35548 130-214 F161Y): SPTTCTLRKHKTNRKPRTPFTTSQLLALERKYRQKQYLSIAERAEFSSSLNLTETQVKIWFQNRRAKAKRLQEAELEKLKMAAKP
Sequence of HOXA4 (Homo sapiens, UniProt Q00056 201-287, R217L) (Q00056 201-287 R217L): as the sequence (Q00056 201-287 W262F) above, with R17L, F62W counted along it
Sequence of HOXA4 (Homo sapiens, UniProt Q00056 201-287, W262R) (Q00056 201-287 W262R): as the sequence (Q00056 201-287 W262F) above, with F62R counted along it
Sequence of ALX3 (Homo sapiens, UniProt O95076 139-225) (O95076 139-225): as the sequence (O95076 139-225 N203Q) above, with Q65N counted along it
Sequence of HOXA2 (Homo sapiens, UniProt O43364 129-215, R185K) (O43364 129-215 R185K): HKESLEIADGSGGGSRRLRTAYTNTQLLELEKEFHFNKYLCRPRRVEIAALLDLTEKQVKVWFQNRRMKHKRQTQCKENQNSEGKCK
Sequence of HOXD13 (Homo sapiens, UniProt P35453 263-343, T313R) (P35453 263-343 T313R): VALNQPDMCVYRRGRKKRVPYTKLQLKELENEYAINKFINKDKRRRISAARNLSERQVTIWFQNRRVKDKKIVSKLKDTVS
Sequence of ALX3 (Homo sapiens, UniProt O95076 139-225, L168Q) (O95076 139-225 L168Q): as the sequence (O95076 139-225 N203Q) above, with L30Q, Q65N counted along it
Sequence of HOXD13 (Homo sapiens, UniProt P35453 263-343, T313A) (P35453 263-343 T313A): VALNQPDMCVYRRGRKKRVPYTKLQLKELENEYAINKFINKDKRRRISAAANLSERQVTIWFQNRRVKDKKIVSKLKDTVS
Sequence of ALX3 (Homo sapiens, UniProt O95076 139-225, L168V) (O95076 139-225 L168V): as the sequence (O95076 139-225 N203Q) above, with L30V, Q65N counted along it
Sequence of HOXD13 (Homo sapiens, UniProt P35453 263-343) (P35453 263-343): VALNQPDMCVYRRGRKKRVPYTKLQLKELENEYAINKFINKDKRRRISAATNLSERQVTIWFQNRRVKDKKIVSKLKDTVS
Sequence of HOXA2 (Homo sapiens, UniProt O43364 129-215, R185T) (O43364 129-215 R185T): as the sequence (O43364 129-215 R185K) above, with K57T counted along it
Sequence of VAX1 (Homo sapiens, UniProt Q5SQQ9 86-172) (Q5SQQ9 86-172): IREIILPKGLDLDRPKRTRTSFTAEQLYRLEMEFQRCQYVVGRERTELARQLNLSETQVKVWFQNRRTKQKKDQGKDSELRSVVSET
Sequence of HOXA2 (Homo sapiens, UniProt O43364 129-215, Y150S) (O43364 129-215 Y150S): as the sequence (O43364 129-215 R185K) above, with Y22S, K57R counted along it
Sequence of HOXA2 (Homo sapiens, UniProt O43364 129-215) (O43364 129-215): as the sequence (O43364 129-215 R185K) above, with K57R counted along it
Sequence of HOXB6 (Homo sapiens, UniProt P17509 132-218, K202E) (P17509 132-218 K202E): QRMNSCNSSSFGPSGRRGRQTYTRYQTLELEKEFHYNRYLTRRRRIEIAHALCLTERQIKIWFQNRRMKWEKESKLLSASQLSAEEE
Sequence of VAX1 (Homo sapiens, UniProt Q5SQQ9 86-172, K157R) (Q5SQQ9 86-172 K157R): as the sequence (Q5SQQ9 86-172) above, with K72R counted along it
Sequence of HOXC9 (P31274 178-260 R222W): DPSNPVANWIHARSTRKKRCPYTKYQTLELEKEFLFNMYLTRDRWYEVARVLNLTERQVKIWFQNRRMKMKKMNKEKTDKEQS
Sequence of ALX4 (Q9H161 200-286 Q225E): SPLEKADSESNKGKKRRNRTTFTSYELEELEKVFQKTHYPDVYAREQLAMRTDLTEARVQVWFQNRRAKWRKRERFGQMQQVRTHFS
Sequence of HOXB6 (Homo sapiens, UniProt P17509 132-218) (P17509 132-218): as the sequence (P17509 132-218 K202E) above, with E71K counted along it
Sequence of VAX1 (Homo sapiens, UniProt Q5SQQ9 86-172, T142I) (Q5SQQ9 86-172 T142I): as the sequence (Q5SQQ9 86-172) above, with T57I counted along it

CCCCCTAG
binding signal (HOXA4 [1]): 9.8 upbm affinity estimate (log intensity, higher = more binding, comparable within an allelic series) | binding signal (HOXB6 [2]): 8.81 upbm affinity estimate (log intensity, higher = more binding, comparable within an allelic series) | binding signal (HOXA4 [3]): 9.86 upbm affinity estimate (log intensity, higher = more binding, comparable within an allelic series) | binding signal (HOXA4 [4]): 9.77 upbm affinity estimate (log intensity, higher = more binding, comparable within an allelic series) | binding signal (HOXA4 [5]): 9.73 upbm affinity estimate (log intensity, higher = more binding, comparable within an allelic series) | binding signal (HOXB6 [6]): 8.86 upbm affinity estimate (log intensity, higher = more binding, comparable within an allelic series)

CATTAATC
binding signal (HOXA4 [1]): 10.5 upbm affinity estimate (log intensity, higher = more binding, comparable within an allelic series) | binding signal (HOXA4 [3]): 11.9 upbm affinity estimate (log intensity, higher = more binding, comparable within an allelic series) | binding signal (HOXA2 [7]): 13.2 upbm affinity estimate (log intensity, higher = more binding, comparable within an allelic series) | binding signal (HOXA4 [4]): 13.6 upbm affinity estimate (log intensity, higher = more binding, comparable within an allelic series) | binding signal (HOXA4 [5]): 11.3 upbm affinity estimate (log intensity, higher = more binding, comparable within an allelic series)

AACTAATA
binding signal (HOXA4 [1]): 10.5 upbm affinity estimate (log intensity, higher = more binding, comparable within an allelic series) | binding signal (HOXA4 [3]): 11.2 upbm affinity estimate (log intensity, higher = more binding, comparable within an allelic series) | binding signal (ALX3 [8]): 8.57 upbm affinity estimate (log intensity, higher = more binding, comparable within an allelic series) | binding signal (HOXA4 [4]): 12.5 upbm affinity estimate (log intensity, higher = more binding, comparable within an allelic series) | binding signal (HOXA4 [5]): 11 upbm affinity estimate (log intensity, higher = more binding, comparable within an allelic series) | binding signal (ALX3 [9]): 8.65 upbm affinity estimate (log intensity, higher = more binding, comparable within an allelic series)

CAATAAAG
binding signal (HOXA4 [1]): 10.4 upbm affinity estimate (log intensity, higher = more binding, comparable within an allelic series) | binding signal (ALX4): 10.7 upbm affinity estimate (log intensity, higher = more binding, comparable within an allelic series) | binding signal (HOXD13 [10]): 10.8 upbm affinity estimate (log intensity, higher = more binding, comparable within an allelic series) | binding signal (HOXD13 [11]): 11.9 upbm affinity estimate (log intensity, higher = more binding, comparable within an allelic series) | binding signal (HOXA4 [4]): 11.7 upbm affinity estimate (log intensity, higher = more binding, comparable within an allelic series) | binding signal (HOXD13 [12]): 11.7 upbm affinity estimate (log intensity, higher = more binding, comparable within an allelic series) | binding signal (HOXC9): 11.1 upbm affinity estimate (log intensity, higher = more binding, comparable within an allelic series)

GCTGCTCC
binding signal (HOXA4 [1]): 9.76 upbm affinity estimate (log intensity, higher = more binding, comparable within an allelic series) | binding signal (HOXA4 [3]): 9.74 upbm affinity estimate (log intensity, higher = more binding, comparable within an allelic series) | binding signal (MSX2 [13]): 9.39 upbm affinity estimate (log intensity, higher = more binding, comparable within an allelic series) | binding signal (HOXA4 [4]): 9.73 upbm affinity estimate (log intensity, higher = more binding, comparable within an allelic series) | binding signal (MSX2 [14]): 9.4 upbm affinity estimate (log intensity, higher = more binding, comparable within an allelic series) | binding signal (MSX2 [15]): 9.41 upbm affinity estimate (log intensity, higher = more binding, comparable within an allelic series) | binding signal (HOXA4 [5]): 9.78 upbm affinity estimate (log intensity, higher = more binding, comparable within an allelic series)

GACTCACC
binding signal (HOXA4 [1]): 9.89 upbm affinity estimate (log intensity, higher = more binding, comparable within an allelic series) | binding signal (HOXA4 [3]): 9.87 upbm affinity estimate (log intensity, higher = more binding, comparable within an allelic series) | binding signal (HOXA4 [4]): 9.79 upbm affinity estimate (log intensity, higher = more binding, comparable within an allelic series) | binding signal (VAX1 [16]): 6.98 upbm affinity estimate (log intensity, higher = more binding, comparable within an allelic series) | binding signal (VAX1 [17]): 7.2 upbm affinity estimate (log intensity, higher = more binding, comparable within an allelic series) | binding signal (HOXA4 [5]): 9.8 upbm affinity estimate (log intensity, higher = more binding, comparable within an allelic series) | binding signal (VAX1 [18]): 7.1 upbm affinity estimate (log intensity, higher = more binding, comparable within an allelic series)

CCAGCCGG
binding signal (HOXA4 [1]): 9.8 upbm affinity estimate (log intensity, higher = more binding, comparable within an allelic series) | binding signal (HOXA4 [3]): 9.68 upbm affinity estimate (log intensity, higher = more binding, comparable within an allelic series) | binding signal (HOXA4 [4]): 9.56 upbm affinity estimate (log intensity, higher = more binding, comparable within an allelic series) | binding signal (HOXA4 [5]): 9.77 upbm affinity estimate (log intensity, higher = more binding, comparable within an allelic series)

CCCGGTCG
binding signal (HOXA4 [1]): 9.67 upbm affinity estimate (log intensity, higher = more binding, comparable within an allelic series) | binding signal (HOXA4 [3]): 9.77 upbm affinity estimate (log intensity, higher = more binding, comparable within an allelic series) | binding signal (MSX2 [13]): 9.45 upbm affinity estimate (log intensity, higher = more binding, comparable within an allelic series) | binding signal (NKX2-6 [19]): 9.06 upbm affinity estimate (log intensity, higher = more binding, comparable within an allelic series) | binding signal (HOXA4 [4]): 9.88 upbm affinity estimate (log intensity, higher = more binding, comparable within an allelic series) | binding signal (MSX2 [14]): 9.4 upbm affinity estimate (log intensity, higher = more binding, comparable within an allelic series) | binding signal (NKX2-6 [20]): 9.02 upbm affinity estimate (log intensity, higher = more binding, comparable within an allelic series) | binding signal (MSX2 [15]): 9.41 upbm affinity estimate (log intensity, higher = more binding, comparable within an allelic series) | binding signal (HOXA4 [5]): 9.76 upbm affinity estimate (log intensity, higher = more binding, comparable within an allelic series)

GGCCCGGA
binding signal (HOXA4 [1]): 9.72 upbm affinity estimate (log intensity, higher = more binding, comparable within an allelic series) | binding signal (HOXA4 [3]): 9.68 upbm affinity estimate (log intensity, higher = more binding, comparable within an allelic series) | binding signal (MSX2 [13]): 9.48 upbm affinity estimate (log intensity, higher = more binding, comparable within an allelic series) | binding signal (ALX3 [8]): 7.72 upbm affinity estimate (log intensity, higher = more binding, comparable within an allelic series) | binding signal (HOXA4 [4]): 9.79 upbm affinity estimate (log intensity, higher = more binding, comparable within an allelic series) | binding signal (MSX2 [14]): 9.31 upbm affinity estimate (log intensity, higher = more binding, comparable within an allelic series) | binding signal (ALX3 [21]): 7.7 upbm affinity estimate (log intensity, higher = more binding, comparable within an allelic series) | binding signal (ALX3 [22]): 7.72 upbm affinity estimate (log intensity, higher = more binding, comparable within an allelic series) | binding signal (ALX3 [23]): 7.71 upbm affinity estimate (log intensity, higher = more binding, comparable within an allelic series) | binding signal (MSX2 [15]): 9.46 upbm affinity estimate (log intensity, higher = more binding, comparable within an allelic series) | binding signal (HOXA4 [5]): 9.78 upbm affinity estimate (log intensity, higher = more binding, comparable within an allelic series) | binding signal (ALX3 [9]): 7.75 upbm affinity estimate (log intensity, higher = more binding, comparable within an allelic series)

AGGGCTCC
binding signal (HOXA4 [1]): 9.75 upbm affinity estimate (log intensity, higher = more binding, comparable within an allelic series) | binding signal (HOXA2 [24]): 7.29 upbm affinity estimate (log intensity, higher = more binding, comparable within an allelic series) | binding signal (HOXA4 [3]): 9.79 upbm affinity estimate (log intensity, higher = more binding, comparable within an allelic series) | binding signal (HOXA2 [7]): 10.4 upbm affinity estimate (log intensity, higher = more binding, comparable within an allelic series) | binding signal (HOXA4 [4]): 9.81 upbm affinity estimate (log intensity, higher = more binding, comparable within an allelic series) | binding signal (HOXA2 [25]): 10.3 upbm affinity estimate (log intensity, higher = more binding, comparable within an allelic series) | binding signal (HOXA4 [5]): 9.81 upbm affinity estimate (log intensity, higher = more binding, comparable within an allelic series) | binding signal (HOXA2 [26]): 7.22 upbm affinity estimate (log intensity, higher = more binding, comparable within an allelic series)

GCGGTCAC
binding signal (HOXA4 [1]): 9.83 upbm affinity estimate (log intensity, higher = more binding, comparable within an allelic series) | binding signal (HOXA4 [3]): 9.77 upbm affinity estimate (log intensity, higher = more binding, comparable within an allelic series) | binding signal (PITX2): 7.97 upbm affinity estimate (log intensity, higher = more binding, comparable within an allelic series) | binding signal (HOXA4 [4]): 9.75 upbm affinity estimate (log intensity, higher = more binding, comparable within an allelic series) | binding signal (HOXA4 [5]): 9.9 upbm affinity estimate (log intensity, higher = more binding, comparable within an allelic series)

CCCCCCGA
binding signal (HOXA4 [1]): 9.72 upbm affinity estimate (log intensity, higher = more binding, comparable within an allelic series) | binding signal (HOXA4 [3]): 9.69 upbm affinity estimate (log intensity, higher = more binding, comparable within an allelic series) | binding signal (ALX3 [8]): 7.7 upbm affinity estimate (log intensity, higher = more binding, comparable within an allelic series) | binding signal (HOXA4 [4]): 9.77 upbm affinity estimate (log intensity, higher = more binding, comparable within an allelic series) | binding signal (ALX3 [21]): 7.94 upbm affinity estimate (log intensity, higher = more binding, comparable within an allelic series) | binding signal (ALX3 [22]): 7.67 upbm affinity estimate (log intensity, higher = more binding, comparable within an allelic series) | binding signal (ALX3 [23]): 7.65 upbm affinity estimate (log intensity, higher = more binding, comparable within an allelic series) | binding signal (HOXA4 [5]): 9.57 upbm affinity estimate (log intensity, higher = more binding, comparable within an allelic series) | binding signal (ALX3 [9]): 7.71 upbm affinity estimate (log intensity, higher = more binding, comparable within an allelic series)

AGGCTGGG
binding signal (HOXA4 [1]): 9.88 upbm affinity estimate (log intensity, higher = more binding, comparable within an allelic series) | binding signal (HOXA4 [3]): 9.85 upbm affinity estimate (log intensity, higher = more binding, comparable within an allelic series) | binding signal (HOXD13 [10]): 9.56 upbm affinity estimate (log intensity, higher = more binding, comparable within an allelic series) | binding signal (HOXD13 [11]): 9.59 upbm affinity estimate (log intensity, higher = more binding, comparable within an allelic series) | binding signal (HOXA4 [4]): 9.82 upbm affinity estimate (log intensity, higher = more binding, comparable within an allelic series) | binding signal (HOXD13 [12]): 9.67 upbm affinity estimate (log intensity, higher = more binding, comparable within an allelic series) | binding signal (HOXA4 [5]): 9.84 upbm affinity estimate (log intensity, higher = more binding, comparable within an allelic series)
